Data published in ChEMBL document CHEMBL3988442, “University of Dundee, Small-Polar-MMV Screening Library” (2021).

Target: T1, Aspartate--tRNA(Asp/Asn) ligase (Mycobacterium tuberculosis (strain ATCC 25618 / H37Rv)) (UniProt P9WFW3); also: in the data most compounds retested in dose-response had high values
T1 sequence (whole entry): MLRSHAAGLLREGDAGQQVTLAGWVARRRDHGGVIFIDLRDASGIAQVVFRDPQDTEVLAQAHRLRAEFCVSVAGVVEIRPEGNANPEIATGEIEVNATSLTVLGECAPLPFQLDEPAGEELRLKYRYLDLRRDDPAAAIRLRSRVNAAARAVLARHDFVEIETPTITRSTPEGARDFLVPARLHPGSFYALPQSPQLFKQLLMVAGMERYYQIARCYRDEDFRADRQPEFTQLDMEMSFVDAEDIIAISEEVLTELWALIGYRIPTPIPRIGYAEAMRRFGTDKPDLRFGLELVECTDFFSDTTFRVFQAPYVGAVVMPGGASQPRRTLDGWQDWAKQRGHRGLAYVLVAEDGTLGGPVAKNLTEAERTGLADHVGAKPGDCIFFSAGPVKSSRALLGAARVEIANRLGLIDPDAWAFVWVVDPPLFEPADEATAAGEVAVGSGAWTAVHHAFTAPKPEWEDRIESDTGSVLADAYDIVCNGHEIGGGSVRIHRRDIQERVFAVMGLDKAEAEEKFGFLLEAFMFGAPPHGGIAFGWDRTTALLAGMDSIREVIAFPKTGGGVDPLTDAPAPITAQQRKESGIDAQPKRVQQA
Assay: Assay for Asp RNA synthetase-1 from Mycobacterium tuberculosis
Type: functional
Set-up: scale not given: direction of the effect not stated beside the values
Conditions: 30 µM

SMILES	Percent Effect
Cc1c(C)n(Cc2ccncc2)c2nc3c(c(N)c12)CCCCC3	4.67%
CCc1c(C)nc2n(c1=O)CC(C(=O)Nc1nc3c(s1)CCCC3)CS2 (stereo not given)	2.32%
CNC(=O)c1ccc(OC2CCN(S(C)(=O)=O)CC2)c(Cl)c1	-0.864%
CC(C)C(=O)N1CCCC(c2ncncc2-c2ccncc2)C1 (stereo not given)	-3.04%
CCCc1nc(CN2CCOC(CNc3cccnn3)C2)cs1 (stereo not given)	3.73%
Cc1ccc(NC2CCN(C(=O)Cn3nc(C)cc3C)CC2)nn1	-3.3%
Cc1nc(C)n(CC2CCCN(c3ncnc4ccsc34)C2)n1 (stereo not given)	0.756%
COc1ccc2nnc(CCCC(=O)NCCC3=CCCCC3)n2n1	0.319%
Cc1csc(N2CCCN(C(=O)c3c(C)oc(C)c3C)CC2)n1	-1.31%
CC(C)Cc1nc(OCC(=O)O)c(C#N)c2c1CCC2	0.639%
CC(C)c1nn(C)c(N(C)C)c1CNCC(O)c1ccccc1F (stereo not given)	-7.16%
CC(=O)NC(C)c1ccc(OCC2CC2)c(F)c1 (stereo not given)	0.15%
Cc1cc(CN2CCN(C(C)c3nc(C4CC4)no3)CC2)no1 (stereo not given)	3.89%
COC(C(=O)N1CCCN(Cc2cscn2)CC1)c1ccccc1 (stereo not given)	0.144%
O=C(C1CCC1)N1CCN(Cc2ccsc2)[C@H]2CS(=O)(=O)C[C@H]21	-4.67%
CNC(=O)C1CCN(C(=O)c2cccn2Cc2cccs2)CC1	0.91%
Cc1ccc(-c2cccc(-c3ccn(CCN4CCCC4)n3)c2)nn1	-1.26%
CCCN1CC(C(=O)Nc2ccccn2)CC1=O (stereo not given)	-1.33%
NC(=O)C1CCC(NC(=O)COc2ccc(Cl)c(Cl)c2)CC1 (stereo not given)	3.91%
O=C(Cc1ccccc1)N1CCC2(CC(=O)N(c3cccc(F)c3)C2)C1 (stereo not given)	-1.85%

SMILES	Percent Effect
CNC(=O)COc1ccc(CNCc2ccc(F)cc2F)cc1	3.4%
CC1(C)CN(C(=O)NCCc2ccn(-c3ccccc3)n2)CCO1	2.57%
Cc1nccn1CCCC(=O)N1CCC(Nc2cccnn2)CC1	-0.211%
O=C(NC[C@H]1OC[C@@H]2CCN(Cc3ccco3)C[C@@H]21)c1ccsc1	-1.14%
Cc1ncc(CN(C)C2CCCN(Cc3noc(C4CC4)n3)C2)s1 (stereo not given)	-2.9%
CCc1noc(CN2CCN(C(=O)N(C)C)CC2)n1	-1.26%
O=C1CC2(CCN(S(=O)(=O)C3CC3)C2)CN1c1cncnc1 (stereo not given)	4.51%
Cc1nccn1C1CCCN(C(=O)COCC(F)(F)F)C1 (stereo not given)	-1.01%
CC(=O)N1CCCN(Cc2csc(-c3ncccn3)n2)CC1	5.15%
CC(NC(=O)N(C)CCCOc1ccc(F)cc1)c1nncn1C (stereo not given)	-2.37%
c1cnn(CC2CN(CC3CCCC3)CCO2)c1 (stereo not given)	-6.1%
CC(C)(CNC(=O)NCCOc1cccc(F)c1)C(N)=O	-1.21%
COC[C@@]12CCO[C@@H]1CCN(Cc1ccccc1F)C2	0.843%
CNc1cccc(C2CCCN(C(C)=O)C2)n1 (stereo not given)	7.52%
CN(C)S(=O)(=O)N1CCC(Oc2ccccn2)CC1	3.02%
N#CC1CCCN(c2nc(-c3ccccc3)nc3c2CCNCC3)C1 (stereo not given)	0.524%
COc1cc(C(=O)N2CCCS2(=O)=O)cc(Cl)c1OC	-11.2%
Cc1cc(C(=O)N2CC[C@@H]3CN(S(C)(=O)=O)CCO[C@@H]3C2)c(C)o1	2.19%
N#CCCN(CCC#N)C(=O)CN1CCCC1Cc1cccc(F)c1 (stereo not given)	5.73%
Cc1cnn(CC(C)NCc2csc(-c3ccco3)n2)c1 (stereo not given)	2.75%

Target: Shiga toxin 2 (Escherichia coli O157:H7) (UniProt P09385+P09386)
Assay: E. coli 0.157:H7 Shiga Toxin SOP - stx2 screening assay
Type: functional
Set-up: scale not given: direction of the effect not stated beside the values
Conditions: 30 µM

SMILES	Percent Effect
Cc1c(C)n(Cc2ccncc2)c2nc3c(c(N)c12)CCCCC3	-41.4%
CCc1c(C)nc2n(c1=O)CC(C(=O)Nc1nc3c(s1)CCCC3)CS2 (stereo not given)	-5.2%
CNC(=O)c1ccc(OC2CCN(S(C)(=O)=O)CC2)c(Cl)c1	-64.7%
CC(C)C(=O)N1CCCC(c2ncncc2-c2ccncc2)C1 (stereo not given)	-34.6%
CCCc1nc(CN2CCOC(CNc3cccnn3)C2)cs1 (stereo not given)	27.3%
Cc1ccc(NC2CCN(C(=O)Cn3nc(C)cc3C)CC2)nn1	28.3%
Cc1nc(C)n(CC2CCCN(c3ncnc4ccsc34)C2)n1 (stereo not given)	28.8%
COc1ccc2nnc(CCCC(=O)NCCC3=CCCCC3)n2n1	-54.6%
Cc1csc(N2CCCN(C(=O)c3c(C)oc(C)c3C)CC2)n1	-3.9%
CC(C)Cc1nc(OCC(=O)O)c(C#N)c2c1CCC2	-5.61%
CC(C)c1nn(C)c(N(C)C)c1CNCC(O)c1ccccc1F (stereo not given)	-23.3%
CC(=O)NC(C)c1ccc(OCC2CC2)c(F)c1 (stereo not given)	4.12%
Cc1cc(CN2CCN(C(C)c3nc(C4CC4)no3)CC2)no1 (stereo not given)	-2.55%
COC(C(=O)N1CCCN(Cc2cscn2)CC1)c1ccccc1 (stereo not given)	3.66%
O=C(C1CCC1)N1CCN(Cc2ccsc2)[C@H]2CS(=O)(=O)C[C@H]21	-39.6%
CNC(=O)C1CCN(C(=O)c2cccn2Cc2cccs2)CC1	11.1%
Cc1ccc(-c2cccc(-c3ccn(CCN4CCCC4)n3)c2)nn1	-13.8%
CCCN1CC(C(=O)Nc2ccccn2)CC1=O (stereo not given)	1.5%
NC(=O)C1CCC(NC(=O)COc2ccc(Cl)c(Cl)c2)CC1 (stereo not given)	-29.1%
O=C(Cc1ccccc1)N1CCC2(CC(=O)N(c3cccc(F)c3)C2)C1 (stereo not given)	10.2%

SMILES	Percent Effect
CNC(=O)COc1ccc(CNCc2ccc(F)cc2F)cc1	-35.4%
CC1(C)CN(C(=O)NCCc2ccn(-c3ccccc3)n2)CCO1	16.6%
Cc1nccn1CCCC(=O)N1CCC(Nc2cccnn2)CC1	-6.43%
O=C(NC[C@H]1OC[C@@H]2CCN(Cc3ccco3)C[C@@H]21)c1ccsc1	4.74%
Cc1ncc(CN(C)C2CCCN(Cc3noc(C4CC4)n3)C2)s1 (stereo not given)	11.1%
CCc1noc(CN2CCN(C(=O)N(C)C)CC2)n1	5.9%
O=C1CC2(CCN(S(=O)(=O)C3CC3)C2)CN1c1cncnc1 (stereo not given)	-33.9%
Cc1nccn1C1CCCN(C(=O)COCC(F)(F)F)C1 (stereo not given)	-10.2%
CC(=O)N1CCCN(Cc2csc(-c3ncccn3)n2)CC1	-13%
CC(NC(=O)N(C)CCCOc1ccc(F)cc1)c1nncn1C (stereo not given)	-11.9%
c1cnn(CC2CN(CC3CCCC3)CCO2)c1 (stereo not given)	-0.337%
CC(C)(CNC(=O)NCCOc1cccc(F)c1)C(N)=O	28.8%
COC[C@@]12CCO[C@@H]1CCN(Cc1ccccc1F)C2	-24.5%
CNc1cccc(C2CCCN(C(C)=O)C2)n1 (stereo not given)	23.2%
CN(C)S(=O)(=O)N1CCC(Oc2ccccn2)CC1	10.6%
N#CC1CCCN(c2nc(-c3ccccc3)nc3c2CCNCC3)C1 (stereo not given)	-18.1%
COc1cc(C(=O)N2CCCS2(=O)=O)cc(Cl)c1OC	-4.54%
Cc1cc(C(=O)N2CC[C@@H]3CN(S(C)(=O)=O)CCO[C@@H]3C2)c(C)o1	1.92%
N#CCCN(CCC#N)C(=O)CN1CCCC1Cc1cccc(F)c1 (stereo not given)	-0.707%
Cc1cnn(CC(C)NCc2csc(-c3ccco3)n2)c1 (stereo not given)	1.53%
